Most compounds without a hit are left out; they make up all but 3.1% or so of the library.
FadD28 binding – inhibitors of FadD28 bisubstrate probe binding, primary screen, biochemical, fluorescence polarization, single point; Mycobacterium tuberculosis FadD28 fatty-acid-AMP ligase; inhibition, % at 12.5 µM; hit rate 0.22% among 360,000; AID 588549, 2011; in the data active means inhibition above about 8.5%, passing the limit was not always enough
3CLpro inhibitor – SARS-CoV 3CLpro protease inhibitors, primary screen, biochemical, quenched FRET; recombinant SARS-CoV 3CLpro, quenched FRET peptide cleavage; inhibition, % at 6 µM; AID 1706, 2009; Replicase polyprotein 1ab (Severe acute respiratory syndrome coronavirus), P0C6X7; hit rate 0.14% among 290,000; in the data active means inhibition above about 12%
Mtb BioA inh – M. tuberculosis BioA enzyme inhibitors, primary screen, biochemical, plate reader, single point, HTS; 7,8-diaminopelargonic acid synthase BioA (Mycobacterium tuberculosis); purified M. tuberculosis BioA enzyme; inhibition, % at 9.99 µM; hit rate 0.096% among 360,000; in the data active means inhibition above about 40%
GDH-TPI counter-1 – GDH-TPI coupling enzyme inhibitors, primary screen, artefact control for M. tuberculosis FBA inhibitor project, biochemical, absorbance, full deck; GDH-TPI coupled enzyme counterscreen, NADH absorbance; inhibition, % at 4.8 µM; hit rate 1.2% among 360,000; in the data active means inhibition above about 30%
Mtb FBA inh – Mtb FBA enzyme inhibitors, primary screen, biochemical, fluorescence, strain H37Rv; Fructose-bisphosphate aldolase (Mycobacterium tuberculosis (strain ATCC 25618 / H37Rv)), …; purified M. tuberculosis FBA, fluorescence read-out; inhibition, % at 1 µM; hit rate 2.3% among 360,000
Target sequence (P9WQA3 whole entry, looked up): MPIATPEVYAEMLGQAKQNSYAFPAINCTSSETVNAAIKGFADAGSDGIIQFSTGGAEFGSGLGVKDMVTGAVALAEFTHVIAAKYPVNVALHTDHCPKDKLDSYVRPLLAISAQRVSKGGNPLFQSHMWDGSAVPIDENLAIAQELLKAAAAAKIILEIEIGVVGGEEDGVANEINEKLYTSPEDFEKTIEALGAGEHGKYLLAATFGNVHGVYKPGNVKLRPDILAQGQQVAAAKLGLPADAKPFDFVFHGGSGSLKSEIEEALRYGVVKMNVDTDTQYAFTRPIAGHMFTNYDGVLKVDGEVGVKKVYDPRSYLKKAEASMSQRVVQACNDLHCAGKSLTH
Mtb FBA confirm – M. tuberculosis aldolase blockers, biochemical, fluorescence, strain H37Rv, confirmation | hit rate 78% among 5,600 | shares compounds with Mtb FBA inh | inhibition, % at 1 µM | AID 651616, 2012 | purified M. tuberculosis FBA, fluorescence read-out
GDH-TPI counter-2 – GDH-TPI coupling enzyme inhibitors, artefact control for M. tuberculosis FBA inhibitor project, biochemical, fluorescence, high throughput; shares compounds with Mtb FBA inh; GDH-TPI coupled enzyme counterscreen; hit rate 81% among 5,600; inhibition, % at 1 µM; in the data active means inhibition above about 10%
GDH-TPI DR – GDH-TPI coupling enzyme inhibitors, dose response, artefact control for M. tuberculosis FBA inhibitor project, biochemical, fluorescence, IC50; GDH-TPI coupled enzyme assay, artifact counterscreen; IC50, µM; shares compounds with Mtb FBA inh; hit rate 79% among 170; call rule not given here
A number is an active result; – = inactive; · = not tested or not shown; + = active, no number. Unless noted, no stated cut-off is given here; in the data, active means inhibition above about 27%; inactive means the rest.

SMILES | FadD28 binding | 3CLpro inhibitor | Mtb BioA inh | GDH-TPI counter-1 | Mtb FBA inh | Mtb FBA confirm | GDH-TPI counter-2 | others
CC1=CC=CC2=NC(=O)CC(C)(C(=O)N(CC(=O)NC3CCCC3)c3ccccc3C)N12 (configuration not stated) | – | – | – | – | 110.1 | 121.0 | 95.3
Cc1ccc(S(=O)(=O)CC(=O)c2ccccc2)cc1 | – | – | · | – | – | · | ·
Cc1cc(OCC(=O)NCCCN2CCCC2=O)c2c(C)cc(=O)oc2c1 | – | – | · | – | 103.2 | – | –
c1cc(-c2ccsc2)n2ccnc2c1 | – | · | – | – | 56 | 172 | 137
Cc1cc(=O)oc2cc(OC(C(=O)O)c3ccccc3)ccc12 (configuration not stated) | · | – | – | – | – | · | ·
O=C(c1cccn2c(=O)c3cc(Cl)ccc3nc12)N1CCN(Cc2ccc3c(c2)OCO3)CC1 | – | – | – | – | – | · | ·
CS(=O)(=O)NN1C(=O)c2ccccc2NC1c1ccccc1 (configuration not stated) | – | – | · | – | 34 | – | – | GDH-TPI DR=5.4
COc1ccc2cc(C(=O)C3CCCN(C(=O)c4snnc4C)C3)ccc2c1 (configuration not stated) | – | – | – | – | 108 | 136 | 117
C/C(=N\NC(=O)COc1ccccc1-c1ccccc1)c1ccc(O)cc1O | – | – | · | – | – | · | ·
CN(C)CCNC(=O)c1cccc(-c2cccc3nncn23)c1 | – | · | – | – | 71 | 134 | 88
Cc1cc(=O)n2cccc(O)c2n1 | – | – | · | – | 74.8 | + | +
Cc1ccc(CNC(=O)CN(C(=O)C2(C)CC(=O)N=C3C=CC=CN32)c2ccccc2F)cc1 (configuration not stated) | – | – | – | – | 82.4 | 77.0 | 52.9
COc1cc2c(cc1OC)C(C1C(=O)CCCC1=O)N(C(=O)CCl)CC2 (configuration not stated) | – | – | – | – | – | · | ·
COc1cc2c(cc1O)C[C@H]1NCCc3cc4c(c-2c31)OCO4 | – | – | – | – | 30 | 108 | 89
O=C(Nc1cccnc1)C1Cc2c(-c3ccc4c(c3)OCO4)ccnc2O1 (configuration not stated) | – | · | – | – | 54 | + | 162
CSc1cc(-c2ccc(Cl)cc2)[nH]c(=O)c1C#N | – | – | · | – | – | · | ·
CNC[C@H]1Oc2ccc(NC(=O)Nc3ccc(OC)cc3)cc2CC(=O)N([C@@H](C)CO)C[C@@H]1C | · | · | – | · | · | · | ·
Cc1ccccc1COC(=O)c1nn(-c2ccccc2)nc1N | – | – | · | – | 97 | 79 | 67
Cc1cc(=O)oc2cc(OC(C)C)ccc12 | – | – | – | – | 73 | + | 178
C=CCOc1ccc2c(CC)cc(=O)oc2c1C | – | – | – | – | 41 | + | 164
CC(C)Cn1cc(C(=O)N2CCC(C)CC2)c2c3ccccc3n(C)c2c1=O | – | – | · | – | – | · | ·
CC=Cc1ccc2n(c1=O)C[C@H]1[C@H](CO)[C@@H](C(=O)NCC(F)(F)F)N(CC3CC3)[C@@H]21 (mixture of isomers) | · | · | – | · | · | · | ·
O=C(c1cc(-c2ccccc2)nc2ccccc12)N1CCCC1 | – | – | – | – | – | · | ·
CC(=O)OCC(=O)c1ccc2ccn(C(C)=O)c2c1 | – | – | – | – | 35.8 | – | 19.9
CCOc1c2ccc(C(=O)NCc3ccc4c(c3)OCO4)cc2nn1CCOC | – | – | – | – | 49.4 | – | –
